Results reported in PubChem BioAssay (NCI).
The panel holds about 83,000 compounds, 20% with a hit somewhere; the sample as a whole holds those more often.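 Results are percent growth after 48 hours of single-concentration exposure. 100 means growth as in untreated cells, lower positive values show inhibition; negative values down to -100 show cell death.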 Values without a mark were called inactive. Calls of active or inactive are those of the source. The calls were made as follows: active = growth percent below 10; inactive = the rest.

The compounds below were run on HCT-15 colon (assay: NCI-60 one-dose screen, 48 h (100 = growth as untreated, 0 = no growth, -100 = all killed)). Conditions: 10 µM unless noted.

SMILES	growth
CCCCCCCC[C@@H]1N[C@@H](C(=O)OC)Cc2c1[nH]c1ccccc21	94.2%
COC(=O)c1cc(N=C2NC(=O)/C(=C/C=C/c3ccccc3)S2)ccc1O	25.8%
CSc1nnc(-c2cc3c([nH]c4ccccc43)c(-c3cccc(O)c3)n2)n1-c1ccccc1	26.7%
Cc1ccc(-c2nc([P+](c3ccccc3)(c3ccccc3)c3ccccc3)c(S(=O)(=O)c3ccc(C)cc3)o2)cc1	4.17% (active)
O=S(=O)(NCCNc1nccc(-c2c(-c3ccc(F)c(O)c3)nc3occn23)n1)c1ccc(Cl)cc1	98.9%
COc1ccc2c(c1)c(-c1nc(-c3c[nH]c4ccncc34)cs1)cn2C	-54.2% (active)
CC(C)c1ccc(C(=O)Nc2nc3ccc(O)c(CN(C)C)c3s2)cc1	20%
O=C1Nc2ccccc2/C1=C/c1nc2ccccc2c(=O)[nH]1	72.6%
O=C(c1ccccc1)c1ccc(C2CCCCC2)cc1	91.5%
C=CC(=O)N1CCN(c2cccc(Oc3nccc(Nc4nnc(-c5ccc(Br)cc5)s4)n3)c2)CC1	40.3%
O=C1C(Cl)=C(Nc2ccc(S(=O)(=O)N3CCOCC3)cc2)C(=O)c2ccccc21	36.2%
CCOC(=O)C1=C(C)NC(=O)NC1c1c(Cl)n(CCCl)c2ccccc12 (stereo not given)	99.6%
CCCC/C=C/[C@@H]1C[C@H]1CCO	97.7%
C=C(CBr)[C@@H]1CC[C@]2(C(=O)O)CC[C@]3(C)[C@H](CC[C@@H]4[C@@]5(C)CCC(=O)C(C)(C)[C@@H]5CC[C@]43C)[C@@H]12	73.2%
CC/C=C\C[C@H](O)C/C=C1/C(=O)C=C[C@@H]1C/C=C\CCCC(=O)N(C)C	-21.8% (active)
CNC(=O)c1[nH]cc(-c2ccc(OC)cc2)c1-c1cc(OC)c2c(c1OC)OCO2	97.1%
O=C(/C=C/c1cccs1)Nc1ncc(Cc2ccccc2F)s1	27.1%
CCCn1cc2c(=O)nc3sc(Cc4ccccc4)c(C)n3c2n1	106%
CCC(C)N(CCNc1cc(OC)cc2cccnc12)CC(C)C (stereo not given)	71.7%
C1CCC([PH+](C2CCCCC2)C2CCCCC2[PH+](C2CCCCC2)C2CCCCC2)CC1.[Au].[CH-]1CCCCC1C1CCCC[N-]1 (stereo not given)	-26.2% (active)

SMILES	growth
O=C1/C(=C/c2ccccc2Br)COc2ccc(O)cc21	40.7%
O=C(Nc1ccccc1O)c1ccc(CNC(=O)c2sccc2Nc2ccnc(C(F)(F)F)c2)cc1	47.6%
N#Cc1c(-c2ccc(Cl)cc2)nc(NN2C(=O)c3ccccc3C2=O)nc1N1CCOCC1	112%
O=C(OC(CO)C(=O)NC12CC3CC(CC(C3)C1)C2)c1ccc(Cl)cc1 (stereo not given)	99.4%
COc1ccc(/C=N/C2=C(C#N)C(c3ccccc3)c3ccc4ccccc4c3O2)cc1 (stereo not given)	15.8%
CC(C)c1ccc(C(=O)Nc2sc3c(c2C(N)=O)CCC(=O)C3)cc1	-15.7% (active)
N=C(N)c1ccc(-c2ccc(-c3ccc(Cl)cc3Cl)s2)cc1	-70.6% (active)
O=C(/C=C/c1cccc(Cl)c1)c1ccc(Nc2nc(Nc3ccc(F)cc3)nc(Nc3ccc(Cl)cc3)n2)cc1	101%
COc1c(B(O)O)cccc1-c1nc2c(F)cc3[nH]ncc3c2c2c1CCCC2	0.465% (active)
N#Cc1ccc(O)c(C2=NCC(c3ccccc3)O2)c1 (stereo not given)	20.8%
COC(=O)c1nc(-c2ccccc2)oc1S(=O)(=O)Cc1ccccc1	62.2%
OCCn1cc(-c2nc(-c3c[nH]c4ncccc34)cs2)c2cc(F)ccc21	41.6%
O=[N+]([O-])c1cccc(-c2nc3cc4nc5ccccc5[nH]c4cc3n2)c1	99.5%
CN(C)c1ccc(C(=O)OCCCCCCl)cc1	100%
CC(C)COc1nc2c(c(=O)n(C)c(=O)n2C)n1C	97%
Nc1nc(-c2ccc(Cl)cc2)nc2c1sc(=S)n2-c1ccccc1	60.1%
Cc1ccc(NC(=O)c2sc3nc(C)c(Br)c(C)c3c2N)cc1	93.4%
Cc1cc(N2CCCCC2)cc(C)c1-c1csc(NC(=O)c2ccncc2)n1	80.5%
CCN1C(=S)N(c2ccccc2)C2C1NN=c1s/c(=C3\C(=O)N(C(C)C)c4ccccc43)c(=O)n12 (stereo not given)	93.3%
O=C(N(c1ccccc1)c1ccccc1)n1cc(I)c2nc(Cl)nc(Cl)c21	30.6%
